Laboratory results from ChEMBL document CHEMBL3988442, “University of Dundee, Small-Polar-MMV Screening Library” (2021).
Screen size: about 48,000 compounds; about 13,000 (27%) showed an effect of 50% or more. This is one part of the list.

tested on: Wolbachia pipientis; experiment: Anti-Wolbachia Cell-Based Screen; type: functional; set-up: scale not given: in the data most compounds retested in dose-response had high values; details: 5 µM

SMILES	Percent Effect [%]
C[C@@H]1CN(Cc2nc(C(N)=O)no2)CC[C@@]1(O)C1CC1	3.604
Cc1ccc(C(=O)N2CCN3C[C@H](Oc4cncnc4)C[C@H]3C2)cn1	-3.915
O=C(C1CC1)N1CCC2(CC1)CNCc1ccccc12	1.154
COc1ccnc(N2CCCN(C(=O)Cc3ccc(C)s3)CC2)n1	128.9
CC(C)n1cc(C(=O)NCCc2cn3ccsc3n2)cn1	-2.025
Cc1ccc(-c2nc(CN3CCC(N4CCNC4=O)CC3)co2)cc1	99.39
Cc1ncnc(N2CCCN(c3nc4ccccc4s3)CC2)c1C	-5.721
Cc1cc(C(=O)N2C[C@@H]3CCCO[C@@H]3[C@H](N(C)C(C)C)C2)c(C)[nH]1	-3.882
CN(C)C(=O)Cc1nc(CN2CCCCC2Cn2cncn2)cs1 (stereo unspecified)	-10.91
CC(C)c1cc(CNC(=O)Nc2cc(F)cc(N3CCCC3)c2)on1	-22.89
O=C(c1ccc(NCc2ccco2)nc1)N1CCc2ccccc21	16.32
Cc1ccc(-c2nnc(CN3CCc4cnc(C)nc4C3)o2)cc1	-1.089
CC(CS(C)(=O)=O)N(C(=O)CCc1ccc(Cl)s1)C1CC1 (stereo unspecified)	-4.139
Cc1ccc2c(n1)N(C)CCN(C(=O)NC1CC1)C2.O=C(O)C(F)(F)F	4.586
CNC(=O)C1(N2CCC[C@H]2C(=O)NC2CC2)CCCCC1.Cl	-3.847
Cc1nc(C2CCCN(C(=O)c3cc(C)sc3C)C2)no1 (stereo unspecified)	-7.599
CCOCc1ccc(NCc2cnc(N3CCN(C)CC3)nc2)cc1	18.94
COCCn1ccc(NC(=O)Nc2ccccc2)n1	3.766
NC(=O)CN1CCC(C(=O)N2CCCC(OCc3cccnc3)C2)CC1 (stereo unspecified)	-8.18
CCN1CCC(N2C[C@H]3OC(=O)N(CCc4cccc(Cl)c4)[C@H]3C2)CC1	-15.6
Cc1cc(CC(C)NC(=O)c2cccc(CC3CCNCC3)c2)[nH]n1 (stereo unspecified)	-1.026
CC(c1nc(C2CC2)no1)N1CCN(CCCN2CCCC2=O)CC1 (stereo unspecified)	95.99
Cc1cc(C(=O)N2CCN(c3nc4ccccc4s3)CC2)no1	133.9

SMILES	Percent Effect [%]
CCN(CC)CC1CN(Cc2ccc(C)s2)Cc2nccn2C1.O=C(O)C(F)(F)F.O=C(O)C(F)(F)F (stereo unspecified)	-7.962
COCC1CN(C(=O)COc2ccc(C)cc2)Cc2cn(C)nc21.O=C(O)C(F)(F)F (stereo unspecified)	-4.21
CCN(CC)C(=O)c1cccc(Cn2nc(C)cc2C)c1	-2.548
Cc1ccccc1C(=O)N1Cc2c(Cn3ccnc3)nn(C)c2C1.O=C(O)C(F)(F)F	-9.207
COc1ccc(C(=O)N2CCC3(CCC(=O)N(C(C)C)C3)CC2)cc1C	7.605
CCCC1(NC(=O)C(c2ccccc2C)N(C)C)CC1 (stereo unspecified)	5.158
Brc1ccc(CNCc2nnc3n2CCCCC3)s1.Cl	-9.966
CCN(CC)S(=O)(=O)N1CCCC(c2nccn2Cc2ccncc2)C1 (stereo unspecified)	6.265
CCn1ncc2c1CCCC2NCc1csc(C(C)C)n1 (stereo unspecified)	-1.873
CC(=O)N1CCCCC1c1nnc2n1CCNC2 (stereo unspecified)	131
Cc1cc(C)c(Cn2cncn2)cc1CN1CC[C@H]2CC[C@@H](C1)N2	27.46
CC(C)CCN(C)C(=O)c1nc(S(C)(=O)=O)n2ccccc12	1.111
Cc1nnc2n1CCN(Cc1csc(COc3ccccc3)n1)C2	109.3
CN1CCC(NCC(O)c2cccc(OCc3ccccc3)c2)CC1 (stereo unspecified)	116.6
COCCN1CCN(CC(=O)N(C)Cc2ccc(C)o2)CC1C (stereo unspecified)	6.475
CN1CCN(C(=O)c2cccc(CN3CCOCC3)c2)CC1	132.9
Cc1occc1C(=O)N1CCCn2cnc(CN3CCCC3=O)c2C1	99.06
CN1CCOC(CN(C(=O)CCc2cnn(C)c2)c2nccs2)C1 (stereo unspecified)	107
COc1ccc(CC(=O)N2Cc3nccn3CC(CN(C)C)C2)cc1.O=C(O)C(F)(F)F (stereo unspecified)	100.3
O=C(c1ccoc1)N1Cc2cnn(CC3CC3)c2C(COCC2CC2)C1 (stereo unspecified)	83.82
CC(C)CNC(=O)[C@H]1CCS(=O)(=O)[C@@H]2CN(Cc3ccc(F)cc3)C[C@H]12.O=C(O)C(F)(F)F	118.4
CN(C(=O)C(c1c(F)cccc1Cl)N(C)C)c1nccs1 (stereo unspecified)	2.736
Cc1ccnc(N2CCN(Cc3ccccc3)CC(O)C2)c1 (stereo unspecified)	10.83

SMILES	Percent Effect [%]
CCC(CO)NC(=O)Nc1ccc(OCC(F)(F)F)c(C)c1 (stereo unspecified)	-12.14
Cc1cccc(-c2nc(C)nn2CN2CCN(c3ncccn3)CC2)c1	-20.31
COC(=O)[C@H](C)NC(=O)Cc1c(C)nc2cc(=O)[nH]n2c1C	-6.844
CCN(CC)C(=O)CN1CCC(c2nc(C)c3c(n2)N(C)CCC3)CC1	126.4
CCn1ccnc1CN1CCC(CNC(=O)c2ccc(C)nc2)C1 (stereo unspecified)	-5.867
Cc1ccc2c(c1)C(NC(=O)N(C)C)CC21CCN(C(C)C)CC1.O=C(O)C(F)(F)F (stereo unspecified)	100.3
CCNC(=O)[C@@H]1C[C@H](NC(=O)c2cncnc2C)CN1CCCSC	-8.18
C/C=C(\C)CN1CCCn2nc(CNC(=O)C3CCC3)cc2C1	8.995
CN(C)[C@@H]1CCN(c2ncc(F)cn2)[C@H]1Cc1ccccc1.O=C(O)C(F)(F)F.O=C(O)C(F)(F)F	3.414
Cc1ccccc1-c1cncc(C2CCN(S(=O)(=O)N(C)C)CC2)n1	110.9
CC(C)C(=O)N(C)Cc1nnc2n1CCCCC2	6.475
CC(C)(C)c1nc(CN(Cc2cccs2)C2CCS(=O)(=O)C2)no1 (stereo unspecified)	9.766
Cc1ccc(C(=O)NCCNC(=O)N(C)C(C)c2ccccn2)cc1 (stereo unspecified)	-4.194
Cc1nc(C2(O)CCCNCC2)sc1CCOc1ccc(Cl)cc1.Cl (stereo unspecified)	-4.713
Cc1ccc(C(=O)N(C)Cc2nccn2CC(F)(F)F)cn1	108.9
COCC(NC(=O)c1cc(NC(C)=O)ccc1Cl)c1ccnn1C (stereo unspecified)	-14.74
CCc1nc(CN(C)C2CCN(CCOc3ccccc3)C2)no1 (stereo unspecified)	109.8
CCC(CC)NC(=O)CN1CCN(C(=O)N(C)C)CC1	29.72
Cn1ncnc1CCNC(=O)c1cc(Cl)c(Cl)n1C	-10.92
CCC(=O)N1CCC(c2nc(O)c3c(n2)CN(C2CCCCC2)CC3)C1 (stereo unspecified)	94.52
CCn1ncc(-c2cc(C(F)F)n3nc(CCC(=O)O)nc3n2)c1C	94.49
Cc1cnc(N2CC[C@@H](N3CCOCC3)[C@@H]2Cc2ccncc2)nc1.O=C(O)C(F)(F)F.O=C(O)C(F)(F)F	-9.199
CN(C)CCNC(=O)c1ccc(S(=O)(=O)N[C@@H]2CCNC2)cc1	-7.63

SMILES	Percent Effect [%]
COCCN1CCN(C(=O)C[C@@H]2C[C@@H](C(C)C)[C@H](CC#N)C=C2C)CC1	7.225
CN(C)C(=O)[C@H]1CCS(=O)(=O)[C@@H]2CN(c3ncc(F)cn3)C[C@H]12	102
CS(=O)(=O)CCCC(=O)Nc1cc(Cl)c(Cl)cn1	1.598
Cc1nc(C)c(CC(=O)NCc2cccnc2OC2CCCC2)c(=O)[nH]1	2.143
Cc1csc2c(N3CCC(NCCCc4cnn(C)c4)CC3)ncnc12	-7.863
CC(=O)N1CCCC(C(=O)N2CCC(=Cc3cccc(F)c3)CC2)C1 (stereo unspecified)	11.44
Cc1cccc(CN(Cn2nc(C)c3c(C)onc3c2=O)C2CC2)c1	-8.073
Cc1nnsc1CN(C)C(=O)c1ccc(CSc2nnc[nH]2)o1	17.62
CCC(O)CN1CCN(C(=O)c2csc(COC)n2)CC1 (stereo unspecified)	-26.29
Cc1ccccc1CSc1nc(N)cc(N2CCOCC(CO)C2)n1 (stereo unspecified)	4.884
Cc1cncc(C2CCN(Cc3cccn3C)CC2)n1	121.9
Cc1cnn(C2CN(Cc3noc(-c4ccccc4)n3)C2)c1	6.311
CC(C)N(Cc1cccnc1)C(=O)CSc1ccc(C#N)cc1	-11.42
CC(C(=O)O)N1CC2(CCC1=O)CCN(CCSc1ccccc1)CC2 (stereo unspecified)	-16.96
COc1cc(C2(C(=O)N3CCCC(n4cncn4)C3)CC2)ccc1C (stereo unspecified)	127.9
O=C(Nc1ccc(F)cc1F)N(CCC(F)(F)F)C[C@H](O)CO	-18.87
Cc1cccc(NC(=O)N2CCOCC(CN(C)C)C2)c1C (stereo unspecified)	-12.45
COC(=O)NCc1ccc(NC(=O)CC2=CCCCC2)cc1	-4.854
Cc1cccc(Nc2cc(C)nc(C3CCCCN3CC(N)=O)n2)n1 (stereo unspecified)	123.2
Cl.Cn1ncc2c1CCCC2NCc1ccc(Br)s1 (stereo unspecified)	-6.912
CSCCCNC(=O)C(c1cccc(F)c1)N(C)C (stereo unspecified)	-14.22
CC(C)c1nc(C2CCCN(c3nccc(C(F)(F)F)n3)C2)no1 (stereo unspecified)	4.176
